# Shown are actives, neighbours in structure and some others; about 11% of the full set was active somewhere.
# HTT cytoprotect = cytoprotection in Huntington HTT-Q103 PC12 cell model | AID 1471 | Potency, µM (series often up to 56.4 µM), hits mostly activators | PC12 HTT-Q103 induced, cytoprotection, ATP luminescence, 40 h | 230,000 compounds, 0.14% hits; also: nearly all actives have a fitted effect of over 45% in size
#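 Rat PC12, Q103 Htt exon1-GFP fusion, ecdysone promoter; tebufenozide inducer 100 nM final; compound titration; qHTS, 1500 cells/well; ATPlite luminescent read.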
# CBFb RUNX1 block = blocks binding between human CBF-beta and RUNX1; Potency, µM (titrated, usually from 59.8 µM), most hits filed as inhibitors; Q01196+Q13951; 230,000 tested, under 10 active; AlphaScreen CBFb-His/RUNX1-biotin binding, biochemical; AID 1477
# Target sequence (Q01196 whole entry, looked up): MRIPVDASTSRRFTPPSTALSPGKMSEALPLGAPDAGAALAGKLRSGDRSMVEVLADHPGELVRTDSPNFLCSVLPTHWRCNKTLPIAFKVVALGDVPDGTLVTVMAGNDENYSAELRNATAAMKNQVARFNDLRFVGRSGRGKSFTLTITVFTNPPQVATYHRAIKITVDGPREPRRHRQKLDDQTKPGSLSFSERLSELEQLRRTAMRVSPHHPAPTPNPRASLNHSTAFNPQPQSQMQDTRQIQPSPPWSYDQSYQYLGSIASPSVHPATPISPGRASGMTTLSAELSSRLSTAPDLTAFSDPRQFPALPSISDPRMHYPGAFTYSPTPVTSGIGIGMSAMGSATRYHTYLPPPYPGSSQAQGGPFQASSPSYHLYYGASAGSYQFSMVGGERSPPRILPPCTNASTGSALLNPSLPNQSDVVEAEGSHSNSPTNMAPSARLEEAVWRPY
# Target sequence (Q13951 whole entry, looked up): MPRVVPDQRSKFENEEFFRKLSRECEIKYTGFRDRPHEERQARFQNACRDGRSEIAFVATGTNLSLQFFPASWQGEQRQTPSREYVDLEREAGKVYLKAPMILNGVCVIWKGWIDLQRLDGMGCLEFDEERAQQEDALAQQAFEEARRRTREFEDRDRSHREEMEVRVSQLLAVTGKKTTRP
#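 Compounds were screened at multiple concentrations against a preformed CBF-beta(His)/RUNX1(biotin) complex (30 nM of each) for 15 min at room temperature, followed by 90 min with nickel and streptavidin beads and AlphaScreen reading.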
# HTT aggregate = mutant huntingtin aggregation inhibition; PC12 HttQ103-GFP aggregates, Acumen cytometry, 40 h; Potency, µM (titrated, usually from 46.1 µM), most hits filed as inhibitors; 220,000 compounds, 1.1% hits; also: nearly all actives have a fitted effect of over 60% in size
#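 PC12 cells stably carrying ecdysone-inducible HTT exon 1 Q103–GFP were induced with tebufenozide (100 nM final) and treated with library compounds in titration. GFP aggregates in lysates were counted by laser scanning cytometry.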
# PNC inhibitor = inhibitors of perinucleolar compartment assembly. PC3M PTB-GFP, PNC prevalence imaging, 16 h; stronger effect = lower value. activity change (PNC), negative = inhibition, % at 10 µM. 140,000 compounds, 3.1% hits;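 active = readout at or below -70, meaning at least 70% loss of cells showing the perinucleolar compartment, a nuclear body marking cancer cells; inconclusive = readout between -30 and a set limit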
#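 PC3M cells stably expressing PTB-GFP, 750–1000 cells/well, treated 16 h at 37 °C with compound (23 nl of library stock), in duplicate. After paraformaldehyde fixation and Hoechst stain, imaged at 20x; PNC prevalence scored by image analysis.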
# ALDH1A1 block = blocks purified human ALDH1A1 activity; Potency, µM (doses to about 75.3 µM), most hits filed as inhibitors; 220,000 compounds, 7.3% hits; Purified ALDH1A1, NADH fluorescence, propionaldehyde substrate; P00352; active = well fitted inhibition curve with a large enough effect, not every such curve was filed as active; inconclusive = small, poorly fitted or top-dose-only effect, or another doubt; inactive = no such curve, though single readings can be large or run the other way
# HPGD inh = blocks human HPGD enzyme activity. P15428. purified HPGD, NADH fluorescence kinetic, PGE2 substrate. Potency, µM, most hits filed as inhibitors. 150,000 compounds, 4.3% hits. AID 894; active = well fitted inhibition curve with a large enough effect, not every such curve was filed as active; inconclusive = small, poorly fitted or top-dose-only effect, or another doubt; inactive = no such curve, though single readings can be large or run the other way
#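 NADH formation kinetics: reaction with 30 uM PGE2 and 1 mM NAD+ (final), 20 nM enzyme, Tris-HCl pH 8 with Tween 20, after 15 min compound preincubation at room temperature. Fluorescence change, last versus first of five reads.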
# A number is an active result; - = inactive; ? = inconclusive; . = no result given; [ ] = remark or other dose. Unless noted, calls follow the shape of the dose curve; as a rule, active = well fitted curve in the direction sought with a large enough effect; inconclusive = small, poorly fitted or top-dose-only effect, or another doubt; inactive = no such curve, though single readings can be large; an effect the other way counts as inactive or inconclusive.
SMILES,HTT cytoprotect,CBFb RUNX1 block,HTT aggregate,PNC inhibitor,ALDH1A1 block,HPGD inh
N#CC1=C(N)SC(N)=C(C#N)C1C1C=CCCC1 (stereo not drawn),-[10 µM],-,-,-,22µM,-
C=CC1CO1 (stereo not drawn),-,-,.,.,-,-
N#CC(c1ccc(Cl)nn1)c1ccccc1Cl (stereo not drawn),-,-,-[9.22 µM],-,4µM,-
c1ccc2sc(SSc3nc4ccccc4s3)nc2c1,-,-,-,.,0.251µM,10µM
O=C(CCl)NCc1cc(-c2ccc(Cl)cc2)no1,-,-,35µM,.,22µM,.
O=S(=O)(CCSc1nc2ccccc2s1)c1nc2ccccc2s1,-,-,?,-,0.1µM,-
COc1ccc(-c2c(C#N)sc(C(N)=O)c2-c2ccc(OC)cc2)cc1,-[10 µM],-,-[9.22 µM],.,2µM,.
COc1cccc(CN(CC2CCCO2)S(=O)(=O)c2ccc(-n3cnnn3)c(OC)c2)c1 (stereo not drawn),-[10 µM],-,-[9.22 µM],.,?,.
O=C(c1cc2c(=O)n3ccccc3nc2s1)N1CCc2ccccc2C1,.,-,-,.,?,.
c1ccc(-c2cnn3c(-c4ccccc4)c(-c4ccccc4)nc3n2)cc1,-[10 µM],-,-,-,-,20µM
O=C(CSCc1ccc(Cl)cc1)Nc1ccccc1O,-,-,-[9.22 µM],.,-,.
O=C(NC1CC1)c1ccc(CSCc2cccc(F)c2)o1,-,-,-,-106,?,-
O=C(Nc1nnc(-c2ccco2)o1)c1cccc(N2C(=O)CCC2=O)c1,-,-,?,.,28µM,.
O=C(N/N=C/c1ccc2c(c1)OCO2)/C(=C/c1ccc2c(c1)OCO2)NC(=O)c1ccccc1,-,-,-,?,-,?
Cc1ccccc1N1C(=O)CSC1=C(C#N)C#N,-,-,-,.,3.5µM,.
COc1ccc2[nH]cc(CCNc3ncnc4ccc(-c5cccc(C#N)c5)cc34)c2c1,-,.,.,.,-,.
CCCN(CCc1cccs1)[C@H]1CCc2c(O)cccc2C1,-,.,-,.,.,.
CC(=O)c1c(C)[nH]c(C(=O)N(C)C(c2ccccc2)c2ccccc2)c1C,.,-,-,.,18µM,.
Cc1[nH]c2c(Cl)cccc2c1CCNC(=O)C1CCCCC1C(=O)OCC(F)(F)F (stereo not drawn),-[10 µM],-,-,-119,?,-
CC(C)CO/N=C1/[C@H]2O[C@@H]2[C@@H](O)[C@H]2[C@H]1CCn1c(=O)n(Cc3cc4c(cc3Cl)OCO4)c(=O)n12,?,-[13.1 µM],.,.,-[13.5 µM],.
O=c1c2ccccc2nnn1CSc1ccc2ccccc2n1,-[10 µM],-,-,-103.9,-,-
O=C1CSC(=Nc2ccc(Cl)cc2)N1Cc1ccco1,-[10 µM],-,-[9.22 µM],.,.,.
COc1ccc(CCNC(=O)CSc2nc3[nH]ncc3c(=O)[nH]2)cc1OC,-,-,-,.,-,.
CCOC(=O)c1c(CN2CCOCC2)n(-c2ccccc2)c2cc(Br)c(O)cc12,-[10 µM],-,?,-,-,-
CS(=O)(=O)N1CCN(c2ccccc2NC(=O)Cc2ccccc2)CC1,-,-,-,-,-,-
SMILES,HTT cytoprotect,CBFb RUNX1 block,HTT aggregate,PNC inhibitor,ALDH1A1 block,HPGD inh
Cc1cc(C(=O)CSc2nnc(NCc3ccccc3)s2)c(C)n1C,-,-,-,-,-,17.8µM
Cn1c(N)c(C(=O)COC(=O)C2CCCC2)c(=O)n(C)c1=O,-,-,-,.,?,.
Cn1cccc1C(=O)N1CCC2(CCCN(C(c3ccccc3)c3ccccc3)C2)CC1,-,.,.,.,-,-
CCNc1ncc2nc(-c3cn(C)c4ccccc34)c(=O)n(Cc3ccc(F)cc3)c2n1,25.1µM,.,.,.,-,.
COc1ncc2nc(CCc3ccccc3)c(=O)n(C)c2n1,-,.,.,.,?,-
O=C(/C=C/c1ccccc1)NCCc1ccccc1,-[10 µM],?,-[9.22 µM],.,.,.
CN(CC(CC(=O)Nc1nncs1)c1ccccc1)S(=O)(=O)c1ccc(Br)cc1 (stereo not drawn),-,-,-[9.22 µM],?,12.6µM,-
O=C(NCc1ccco1)c1cccs1,-,-,?,-,?,25µM
O=C(CCC(=O)c1cccs1)NC(c1ccccc1)c1ccccc1,-,-,-,-,?,-
CCc1cc2c(nc1CC)CCN(CC/C(C)=N/O[C@@H](C)CN1CCCCc3nc(C)c(C)cc31)C2,-[10 µM],-[13.1 µM],.,.,-[13.5 µM],.
Cn1nc(-c2ccc(C(=O)N3CCN(Cc4ccccc4)CC3)cc2)c2ccccc2c1=O,-,-,-[9.22 µM],-,-,15.8µM
COCCNCCCCOc1ccc(C)cc1[N+](=O)[O-],-[10 µM],?,-,?,2.8µM,-
CC(=O)OC(C(=O)c1ccccc1)c1ccccc1 (stereo not drawn),-,-,.,.,22.4µM,-
Cc1[nH]n(-c2ccc(Cl)cc2)c(=O)c1/C=N/c1nnc(-c2ccccc2)s1,-[10 µM],-,-,-,-,28µM
O=C(CSc1nnc(-c2ccccc2F)n1CCc1ccccc1)Nc1ccc2[nH]c(=O)[nH]c2c1,-[0.074 µM],-,-,-,?,-
Cc1ccc(N2C(S)=C(C#N)C(=O)NC2c2ccco2)cc1 (stereo not drawn),-,-,-,.,?,.
CCN(CC)S(=O)(=O)N1CCC(C(=O)NCc2ccc3c(c2)OCO3)CC1,.,-,-,-,?,-
CCOC(=O)C1CCCN(C(=O)c2sc3nc(-c4ccc(F)cc4)cn3c2C)C1 (stereo not drawn),-,-,-,-,10µM,-
C=CCn1c2ccccc2c2nnc(SCN3C(=O)c4ccccc4C3=O)nc21,-[10 µM],-,-,-,28.2µM,-
Nc1ccc(S(=O)(=O)NCc2nccs2)cc1,-[10 µM],.,.,.,-[13.5 µM],-
O=C(Nc1ccc(F)cc1)N1CCC(c2nc3c(nnn3Cc3ccccc3Cl)c(=O)[nH]2)CC1,-,-,-,.,-,.
NS(=O)(=O)c1ccc(Nc2nc3ccccc3nc2NS(=O)(=O)c2cccc([N+](=O)[O-])c2)cc1,-,-,-,.,-,.
Cc1cc(Nc2ccccc2N2CCOCC2)n2ncnc2n1,-,-,-,-,-,17.8µM
O=C(Nc1ccc(Cl)c(Cl)c1)c1ccc(Cl)c(Cl)c1,-[10 µM],-,-[9.22 µM],.,-,.
C=CCn1c(CCc2cc(C(C)(C)C)c(O)c(C(C)(C)C)c2)n[nH]c1=S,.,-,-,.,-,.
O=C(Nc1ccccc1F)Nc1cc(S(=O)(=O)N2CCOCC2)ccc1N1CCCC1,-,-,-,.,?,.
CCCCN(C(=O)NC(=O)C1=C(N2CCOCC2)/C(=C/c2ccccc2)CC1)S(C)(=O)=O,-,-,-,?,?,?
Cc1ccc2c(c1)C1(C=CC(=O)C=C1)CC(=O)N2C,.,-,.,.,.,.

# Screens deposited in PubChem BioAssay by National Center for Advancing Translational Sciences (NCATS).
